Reference: PubChem BioAssay
Unmarked numbers belong to inactive results. Active and inactive are the calls of the source. Rule as the data show it, unless noted: active = inhibition above about 30%; inactive = the rest.

The molecules below were run against Nuclear receptor coactivator 3 (Homo sapiens) (UniProt Q9Y6Q9) (assay: NCOA3 GAL4-fusion reporter inhibition – cell-based, luminescence, quadruplicate, confirmation (AID 588792;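 active = mean inhibition over 43.08%, the solvent-only control mean plus 3 SD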;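 also: 0% = DMSO treated cells and 100% = gossypol at 36 µM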)). Conditions: HEK293 GAL4-SRC3 luciferase reporter, at 3.6 µM, stronger effect = higher value.
Nuclear receptor coactivator 3 (Homo sapiens), sequence (Q9Y6Q9 whole entry, looked up, the tested form may be a part): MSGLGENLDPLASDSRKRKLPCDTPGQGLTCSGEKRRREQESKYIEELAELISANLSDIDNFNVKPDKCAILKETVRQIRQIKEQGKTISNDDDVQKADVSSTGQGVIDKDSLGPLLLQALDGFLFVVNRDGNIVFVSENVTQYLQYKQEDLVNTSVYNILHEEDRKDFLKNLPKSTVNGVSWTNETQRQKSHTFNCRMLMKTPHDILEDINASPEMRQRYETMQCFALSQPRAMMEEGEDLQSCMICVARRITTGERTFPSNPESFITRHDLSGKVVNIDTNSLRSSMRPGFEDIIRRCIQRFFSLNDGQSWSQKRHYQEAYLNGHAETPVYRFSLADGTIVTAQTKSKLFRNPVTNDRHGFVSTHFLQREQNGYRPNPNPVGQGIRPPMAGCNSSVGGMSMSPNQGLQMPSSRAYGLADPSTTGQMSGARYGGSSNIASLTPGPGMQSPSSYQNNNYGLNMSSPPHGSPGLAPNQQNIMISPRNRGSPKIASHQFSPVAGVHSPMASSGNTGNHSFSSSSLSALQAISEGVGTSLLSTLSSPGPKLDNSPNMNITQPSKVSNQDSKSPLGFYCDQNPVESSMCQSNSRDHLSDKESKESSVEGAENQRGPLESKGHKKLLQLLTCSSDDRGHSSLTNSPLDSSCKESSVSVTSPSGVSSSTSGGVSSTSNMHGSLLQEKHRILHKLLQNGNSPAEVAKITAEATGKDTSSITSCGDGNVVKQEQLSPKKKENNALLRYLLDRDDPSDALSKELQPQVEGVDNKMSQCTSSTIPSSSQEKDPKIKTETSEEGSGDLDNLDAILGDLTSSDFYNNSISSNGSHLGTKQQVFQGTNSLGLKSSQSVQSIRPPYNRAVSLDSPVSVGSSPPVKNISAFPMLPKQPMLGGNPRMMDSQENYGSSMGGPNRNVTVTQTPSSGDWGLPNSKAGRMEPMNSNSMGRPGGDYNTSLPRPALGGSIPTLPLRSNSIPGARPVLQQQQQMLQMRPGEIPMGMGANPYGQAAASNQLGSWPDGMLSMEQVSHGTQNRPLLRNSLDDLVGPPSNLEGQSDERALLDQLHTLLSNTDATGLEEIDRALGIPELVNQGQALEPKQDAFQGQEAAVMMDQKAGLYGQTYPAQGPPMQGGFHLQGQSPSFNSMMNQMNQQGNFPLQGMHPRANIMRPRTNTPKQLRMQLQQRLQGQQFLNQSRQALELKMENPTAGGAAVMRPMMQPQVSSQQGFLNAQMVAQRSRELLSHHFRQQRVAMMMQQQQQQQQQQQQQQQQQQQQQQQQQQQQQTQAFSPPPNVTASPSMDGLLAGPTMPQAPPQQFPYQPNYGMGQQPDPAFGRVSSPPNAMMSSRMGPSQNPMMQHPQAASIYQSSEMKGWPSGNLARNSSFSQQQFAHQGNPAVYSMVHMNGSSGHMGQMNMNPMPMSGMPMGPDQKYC
In the case of `CCN1/C(=C/c2cc[n+](C)cc2)C=Cc2cc(C)ccc21`, the inhibition is reported as 17%.
Molecule `O=C(Oc1ccc(F)cc1C(=O)/C=C/c1cccs1)c1cccc([N+](=O)[O-])c1` has an inhibition of -13.7%.
`CCCCCCCN1C2=NCCCN2c2ccccc21` was tested, and the inhibition was -5.13%.
For `CSc1ncccc1C(=O)NCc1nnc2ccccn12`, the inhibition was 3.35%.
For `CCCCC(=O)NC(=S)Nc1cccc(Cl)c1N1CCCCC1`, the inhibition was 1.21%.
For `CCc1ccc(C(=O)COC(=O)c2cncc(Br)c2)cc1`, the inhibition was 10.2%.
`CC(=O)Nc1nc(C)c(-c2csc(Nc3cccc([N+](=O)[O-])c3)n2)s1` was tested, and the inhibition was 7.09%.
`Brc1ccc2ncc3ccccc3c2c1` showed an inhibition of 40.2%.
In the case of `CC1=C(C(=O)N(C)C)CC(CC(=O)NCCCCc2ccccc2)C(=O)N1Cc1ccc(C(C)(C)C)cc1` (stereo not given), the inhibition is reported as -10.1%.
Molecule `NCCCn1c(C(=O)c2cc(Cl)c(N)c(Cl)c2)c2ccc([N+](=O)[O-])cc2[n+]1[O-]` has an inhibition of 26.8%.
In the case of `CC(C)Nc1nc(Cl)nc(NNC(=O)C(C)Oc2ccccc2)n1` (stereo not given), the inhibition is reported as -3.52%.
In the case of `CC(=O)N1CCCc2cc(S(=O)(=O)N3CCCC(C(=O)NCc4ccc(Cl)cc4)C3)ccc21` (stereo not given), the inhibition is reported as 4.47%.
In the case of `COc1ccc(-c2nc3c(c(SCC(=O)N4CCOCC4)n2)Cc2c(CO)cnc(C)c2O3)cc1`, the inhibition is reported as 5.29%.
Molecule `COc1ccc(/C=C/C(=O)C23CC4CC(CC(C4)C2)C3)cc1CN1CCOCC1` has an inhibition of 22.6%.
`CN1OC[C@@H]2CN(C(=O)c3ccc(-c4ccccc4)cc3)[C@H](c3ccc(-c4cccc(F)c4)cc3)C[C@@H]21` was tested, and the inhibition was -6.51%.
`CC[N+](CC)(CC)CCOc1ccc(/C=C/c2ccccc2)cc1` was tested, and the inhibition was 3.27%.
`c1csc(Cc2nn3c(-c4ccncc4)nnc3s2)c1` was tested, and the inhibition was 29.8%.
For `CCN(C(=O)COC(=O)/C(=C/c1ccccc1)n1nnnc1C)C1CCCCC1`, the inhibition was 26.9%.
With `COc1ccc(NC(=O)c2sc(=O)n(Cc3ccccc3C#N)c2C)cc1OC` the inhibition was 7.52%.
`CN1CCN(Cc2cc(COCc3ccccc3)c3cccnc3c2O)CC1` was tested, and the inhibition was 20.5%.
Work on `CCCCCCCNC(=O)C1(CC2CC(c3ccc(Cl)cc3)=NO2)CCN(C(=O)c2cc(OCC)c(OCC)c(OCC)c2)CC1` (stereo not given) yielded an inhibition of 20.9%.
For `COc1cc(C2C(C#N)=C(SC)NC3=C2C(=O)CCC3)ccc1O` (stereo not given), the inhibition was 20.9%.
For `COc1cc2c(ccc3cc(OC)c(OC)c(O)c32)cc1O`, the inhibition was 56.5% (active).
`Cc1ccc(CNC(=O)c2ccc3c(=O)c(O)c(-c4ccc(C)cc4)[nH]c3c2)cc1` showed an inhibition of 28.5%.
`CCOc1c(Br)cc(CNC2CCCCCCC2)cc1OC` was tested, and the inhibition was -5.01%.
In the case of `CC(C)(C)c1cc(C(=O)N/N=C/c2ccccc2O)n(-c2ccccc2)n1`, the inhibition is reported as 35.7%.
With `CCOc1cccc(-n2nnnc2-c2ccc(OC)cc2)c1` the inhibition was 7.46%.
With `CC1(C)C2CCC(C2)C1C/C=N/NC(N)=S` (stereo not given) the inhibition was 17.5%.
`Cc1ccc(-n2c(Cl)c(Cl)nc(Cl)c2=O)cc1` was tested, and the inhibition was 45.3% (active).
In the case of `COc1ccc(C(C(=O)NC2CCCCC2)N(C(=O)CCl)c2ccc(Cl)cc2)cc1` (stereo not given), the inhibition is reported as 54.1% (active).
`O=C(CNc1cccc2ccccc12)N/N=C/c1ccc[nH]1` showed an inhibition of 7.38%.
In the case of `CCN(CC)c1ccc(/C=N/NC(=O)c2cnccn2)c(O)c1`, the inhibition is reported as 45.2% (active).
`O=C(Cc1ccccc1)NNC(=O)Nc1cccc(Cl)c1` gave an inhibition of 10.6%.
In the case of `CCOC(=O)/C(C#N)=C/c1cc(C)n(-c2ccccc2)c1C`, the inhibition is reported as 18.5%.
`CCOC(=O)c1c(C)[nH]c2c1-c1ccccc1C(=O)C2=O` was tested, and the inhibition was 95.1% (active).
`Cc1cccc(OCC(=O)NCC(=O)N/N=C/c2ccc(O)cc2O)c1` gave an inhibition of 15.4%.
`C/C(N)=C(/C#N)C(=O)COC(=O)c1ccc(C#N)cc1` showed an inhibition of -7.91%.
Work on `O=C1N=c2ccccc2=C1c1sc(=O)[nH]c1O` yielded an inhibition of -3.29%.
Molecule `O=C(CC12CC3CC(CC(C3)C1)C2)Nc1nncs1` has an inhibition of 15.4%.
`O=C(N/N=C\c1cc(Br)ccc1O)c1ccc(S(=O)(=O)N2CCCCC2)cc1` was tested, and the inhibition was 72.3% (active).

These molecules were tested on transactivating tegument protein VP16 (Human herpesvirus 1), Gal4-VP16 luciferase reporter (assay: repression of VP16-driven luciferase reporter – cell-based, luminescence, high throughput, counter-screen for SRC3 inhibitor project (AID 588794)). Conditions: mammalian cells, at 3.6 µM, stronger effect = higher value.
With `CCN1/C(=C/c2cc[n+](C)cc2)C=Cc2cc(C)ccc21` the inhibition was 70.9% (active).
`O=C(Oc1ccc(F)cc1C(=O)/C=C/c1cccs1)c1cccc([N+](=O)[O-])c1` gave an inhibition of -23.3%.
`CCCCCCCN1C2=NCCCN2c2ccccc21` gave an inhibition of 21%.
With `CSc1ncccc1C(=O)NCc1nnc2ccccn12` the inhibition was -2.69%.
For `CCCCC(=O)NC(=S)Nc1cccc(Cl)c1N1CCCCC1`, the inhibition was -6.23%.
In the case of `CCc1ccc(C(=O)COC(=O)c2cncc(Br)c2)cc1`, the inhibition is reported as 7.77%.
With `CC(=O)Nc1nc(C)c(-c2csc(Nc3cccc([N+](=O)[O-])c3)n2)s1` the inhibition was -11.4%.
With `Brc1ccc2ncc3ccccc3c2c1` the inhibition was 19.1%.
Work on `CC1=C(C(=O)N(C)C)CC(CC(=O)NCCCCc2ccccc2)C(=O)N1Cc1ccc(C(C)(C)C)cc1` (stereo not given) yielded an inhibition of -1.43%.
Work on `NCCCn1c(C(=O)c2cc(Cl)c(N)c(Cl)c2)c2ccc([N+](=O)[O-])cc2[n+]1[O-]` yielded an inhibition of 9.54%.
`CC(C)Nc1nc(Cl)nc(NNC(=O)C(C)Oc2ccccc2)n1` (stereo not given) gave an inhibition of 4.03%.
`CC(=O)N1CCCc2cc(S(=O)(=O)N3CCCC(C(=O)NCc4ccc(Cl)cc4)C3)ccc21` (stereo not given) gave an inhibition of 9.17%.
`COc1ccc(-c2nc3c(c(SCC(=O)N4CCOCC4)n2)Cc2c(CO)cnc(C)c2O3)cc1` showed an inhibition of -10.4%.
For `COc1ccc(/C=C/C(=O)C23CC4CC(CC(C4)C2)C3)cc1CN1CCOCC1`, the inhibition was 6.66%.
`CN1OC[C@@H]2CN(C(=O)c3ccc(-c4ccccc4)cc3)[C@H](c3ccc(-c4cccc(F)c4)cc3)C[C@@H]21` was tested, and the inhibition was 18.4%.
Work on `CC[N+](CC)(CC)CCOc1ccc(/C=C/c2ccccc2)cc1` yielded an inhibition of 5.91%.
Work on `c1csc(Cc2nn3c(-c4ccncc4)nnc3s2)c1` yielded an inhibition of 20.8%.
Work on `CCN(C(=O)COC(=O)/C(=C/c1ccccc1)n1nnnc1C)C1CCCCC1` yielded an inhibition of 27%.
In the case of `COc1ccc(NC(=O)c2sc(=O)n(Cc3ccccc3C#N)c2C)cc1OC`, the inhibition is reported as 31.8% (active).
For `CN1CCN(Cc2cc(COCc3ccccc3)c3cccnc3c2O)CC1`, the inhibition was 31% (active).
In the case of `CCCCCCCNC(=O)C1(CC2CC(c3ccc(Cl)cc3)=NO2)CCN(C(=O)c2cc(OCC)c(OCC)c(OCC)c2)CC1` (stereo not given), the inhibition is reported as 0.73%.
With `COc1cc(C2C(C#N)=C(SC)NC3=C2C(=O)CCC3)ccc1O` (stereo not given) the inhibition was 14.7%.
In the case of `COc1cc2c(ccc3cc(OC)c(OC)c(O)c32)cc1O`, the inhibition is reported as -4.29%.
`Cc1ccc(CNC(=O)c2ccc3c(=O)c(O)c(-c4ccc(C)cc4)[nH]c3c2)cc1` showed an inhibition of 8.89%.
Work on `CCOc1c(Br)cc(CNC2CCCCCCC2)cc1OC` yielded an inhibition of -0.26%.
`CC(C)(C)c1cc(C(=O)N/N=C/c2ccccc2O)n(-c2ccccc2)n1` was tested, and the inhibition was 40.6% (active).
`CCOc1cccc(-n2nnnc2-c2ccc(OC)cc2)c1` showed an inhibition of 14.6%.
`CC1(C)C2CCC(C2)C1C/C=N/NC(N)=S` (stereo not given) showed an inhibition of 13.4%.
For `Cc1ccc(-n2c(Cl)c(Cl)nc(Cl)c2=O)cc1`, the inhibition was 17.9%.
`COc1ccc(C(C(=O)NC2CCCCC2)N(C(=O)CCl)c2ccc(Cl)cc2)cc1` (stereo not given) was tested, and the inhibition was 24.8%.
`O=C(CNc1cccc2ccccc12)N/N=C/c1ccc[nH]1` was tested, and the inhibition was 5.09%.
With `CCN(CC)c1ccc(/C=N/NC(=O)c2cnccn2)c(O)c1` the inhibition was 52.3% (active).
With `O=C(Cc1ccccc1)NNC(=O)Nc1cccc(Cl)c1` the inhibition was -0.2%.
`CCOC(=O)/C(C#N)=C/c1cc(C)n(-c2ccccc2)c1C` was tested, and the inhibition was 18.2%.
For `CCOC(=O)c1c(C)[nH]c2c1-c1ccccc1C(=O)C2=O`, the inhibition was 91.5% (active).
`Cc1cccc(OCC(=O)NCC(=O)N/N=C/c2ccc(O)cc2O)c1` was tested, and the inhibition was 14%.
`C/C(N)=C(/C#N)C(=O)COC(=O)c1ccc(C#N)cc1` was tested, and the inhibition was -0.63%.
In the case of `O=C1N=c2ccccc2=C1c1sc(=O)[nH]c1O`, the inhibition is reported as 2.71%.
`O=C(CC12CC3CC(CC(C3)C1)C2)Nc1nncs1` gave an inhibition of 19.6%.
`O=C(N/N=C\c1cc(Br)ccc1O)c1ccc(S(=O)(=O)N2CCCCC2)cc1` was tested, and the inhibition was 74.8% (active).
